Hsp70 act = switches on Hsp70 transcription; HeLa Hsp70 promoter luciferase reporter, luminescence; scaled: vehicle 0, proteasome-inhibitor control 100%; activation, % at 10 µM; 200,000 compounds, 0.04% hits; AID 1203;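 active = activation above the mean across all tested compounds plus 3 SD, cutoff set per campaign, cut at about 5.5% in these data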
Wee1 degr inh = blocks degradation of human Wee1 kinase; P30291; HeLa Luc-Wee1K328M stability, luciferase luminescence; 100% = proteasome inhibitor MG132 effect; reporter increase, % at 5 µM; 220,000 compounds, 1.2% hits; AID 1321;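 active = activation above the mean of all tested compounds plus 3 SD, set per screening run, cut at about 8.8% in these data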;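 also: cells exposed to compound for 20 h before luminescence read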
HSV replic up = HSV replication enhancement | HSV replication augmentation in cells, fold increase | maximum fold increase | 220,000 compounds, 0.005% hits | AID 1956; in the data active = maximum fold increase above about 1.5; tested in PC3 cells
DTT redox prof = compounds producing H2O2 with reducing agent – biochemical, NIH compound library profiling, artefact control for MLSCN library redox annotation, primary screen. DTT-dependent redox cycling H2O2, phenol red/HRP absorbance; 100% = 100 µM peroxide control, 0% = buffer. AID 878. 200,000 compounds, 0.03% hits. activation, % at 10 µM;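 active = activation of at least 50% relative to the plate's high and low controls in the primary single-dose screen; inactive = activation below 50%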;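 also: compound incubated with DTT at 0.8 mM final as the reducing agent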
p97 ATPase inh = inhibitors of human p97 ATPase; recombinant p97 ATPase, Kinase-Glo ATP luminescence, 3 h; inhibition, % at 8 µM; 220,000 compounds, 0.42% hits; AID 1481; in the data active = inhibition above about 15%
Wee1 degr conf = confirmation of human Wee1 degradation inhibitors; shares compounds with Wee1 degr inh; HeLa Luc-Wee1K328M degradation, luminescence; vehicle 0%, proteasome-blocked wells 100%; activation, % at 5 µM; 1,100 compounds, 4% hits; AID 1410; in the data active = activation above about 8.9%
Hits are given with their value; i = inactive; nt = not tested or not shown. Rows were chosen to be rich in hits. Some 1.6% of all compounds tested hit in one or more screens of this group.

SMILES	Hsp70 act	Wee1 degr inh	HSV replic up	DTT redox prof	p97 ATPase inh	Wee1 degr conf
CCC(=O)Nc1ccc2c(c1)C(=O)N(C1CCCCC1)C2=O	i	i	i	i	i	nt
CC(/C=C/c1ccco1)=N\NC(=O)C(O)c1ccccc1 (configuration not stated)	i	i	i	i	i	nt
Cc1ccccc1OCCn1cc(C(=S)N2CCN(C)CC2)c2ccccc21	i	13.2	i	i	i	i
CCSc1nnc(NC(=O)CSC2=NN3CCCC(=O)N=C3S2)s1	i	17	i	i	i	i
COCCn1c(SCC(=O)c2ccccc2)nc2c(c1=O)SCC2	i	i	i	i	i	nt
OC[C@@H]1CCCN1Cc1nc(-c2cccs2)no1	i	11	i	i	i	i
CCCCNS(=O)(=O)c1ccc2nc(-c3cccnc3)cc(C(=O)NC(C)C)c2c1	i	19	nt	i	i	i
Cc1ccc(/C=N/NC(=O)c2ccncc2)o1	i	13	i	i	i	i
CCn1c(COc2ccc(Cl)cc2)nnc1SCc1nc2ccccc2[nH]1	i	i	i	i	i	nt
O=C(Nc1cccnc1)c1sc2cccc(F)c2c1Cl	i	15	i	i	i	i
COc1ccc(OCC(O)Cn2c(=N)n(CCN3CCCCC3)c3ccccc32)cc1 (configuration not stated)	i	14	i	i	i	i
CCOc1ccc(NC(=O)CN(c2ccc(OC)cc2)S(C)(=O)=O)cc1	i	i	i	i	i	nt
N#Cc1cn(-c2ccccc2)nc1-c1ccc2c(c1)OCCO2	i	i	i	i	i	nt
O=C(CSC1=NCCS1)Nc1ccnc2ccccc12	i	i	nt	i	i	nt
Cc1ccc(NC(=O)CSC2=C(C#N)C(c3ccco3)C3=C(CCCC3=O)N2)cc1 (configuration not stated)	i	i	nt	i	i	nt
COc1ccc(NC(=O)COC(=O)Cc2ccccc2[N+](=O)[O-])cc1OC	i	31.2	i	i	i	i
C(=N\Nc1nccc(-c2cccnc2)n1)/c1ccccc1	nt	i	i	nt	i	nt
CCN(CC)CCSc1nc2ccccc2c(=S)n1-c1ccccc1	i	13	i	i	i	i
COc1ccccc1N1CCN(C(=O)CCc2c[nH]c3ccccc23)CC1	i	i	i	i	i	nt
Cc1ccc(-n2c(O)c(/C=C3/C(c4ccccc4)=Nc4ccccc43)c(=O)[nH]c2=O)cc1	i	i	i	i	i	nt
c1csc(-c2noc(CN3CCN4CCCC4C3)n2)c1 (configuration not stated)	i	i	i	i	i	nt
O=C1CCc2cc(S(=O)(=O)NC(Cc3ccccc3)C(=O)NC3CCCCC3)ccc2N1 (configuration not stated)	i	28.2	nt	i	i	i
CC(C)N1C(=O)C2ON(c3ccccc3)C(c3cccs3)C2C1=O (configuration not stated)	i	i	i	i	i	nt
COc1ccc(CNC(=O)Nc2cccs2)cc1OC	i	i	i	i	i	nt
CCOC(=O)c1ccc(NC(=S)Nc2cccc(N)n2)cc1	nt	17.9	i	nt	i	i
SMILES	Hsp70 act	Wee1 degr inh	HSV replic up	DTT redox prof	p97 ATPase inh	Wee1 degr conf
CCc1cccc(CC)c1NC(=O)COC(=O)c1cccc(S(=O)(=O)N2CCc3ccccc3C2)c1	i	i	i	i	i	nt
Cc1ccc(S(=O)(=O)Oc2ccc(/C=C3\N=C(c4cccc(C)c4)OC3=O)cc2)cc1	i	i	nt	i	i	nt
CCOC(=O)C1=C(c2ccccc2)NC(=S)NC1c1cccc([N+](=O)[O-])c1 (configuration not stated)	i	11.6	i	i	i	i
COc1ccc(-c2nc3ccc(C(=O)NCC(OC)OC)cc3nc2-c2ccc(OC)cc2)cc1	i	i	i	i	i	nt
COc1ccccc1NC(=O)c1csc(-n2nc(C)cc2C(F)(F)F)n1	i	i	i	i	i	nt
COC(=O)c1cn[nH]c1NC(=S)Nc1ccc(Cl)c(Cl)c1	i	i	i	i	i	nt
O=C(NC1CCCCCC1)C1Cc2ccccc2CN1C(=O)c1ccco1 (configuration not stated)	i	21.3	i	i	i	i
NC(=O)[C@@H]1CCCNc2c(I)cc([N+](=O)[O-])cc2C(=O)N[C@@H](CO)C(=O)N[C@@H](Cc2ccc(O)cc2)C(=O)N1	i	i	i	i	i	nt
CCN(CC)CCNC(=O)COc1ccc(Cl)cc1Cl	i	11	nt	i	i	i
Cc1onc(-c2ccccc2)c1-c1csc(N/N=C/c2ccccc2Cl)n1	nt	i	i	nt	i	nt
Cc1cccc(NC(=O)c2ccc(NCC3CCCO3)c([N+](=O)[O-])c2)n1 (configuration not stated)	i	11	i	i	i	i
